The values that follow come from PubChem BioAssay AID2462 (Broad Institute, 2010).

Screen size: about 330,000 compounds; about 220 (0.067%) were called active. The full list was thinned out, with actives kept by preference. Unmarked numbers belong to inactive results.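 The calls were made as follows: active = over half of replicate activation scores above 10%, or exactly half above 10 with the replicate mean above 10; inconclusive = replicate mean below 10 yet half the replicates above 10; inactive = over half of replicates below 10.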

The test is described as follows: inducers of caspase signal in A1-primed MEFs – cell-based, luminescence, HTS, A1 inhibitor project, primary screen (AID 2462). The conditions noted are these: MEF A1-2A-BIM cells, Caspase-Glo 3/7 luminescence, 3 h; hits give high values; percent of clofoctol response, vehicle zero; concentration not given here.
For `CCCCc1ccc(NC(=S)N2CCCC(CO)C2)cc1` (centres undefined), the caspase activation is -0.669%. In the case of `CC(C)(C)OC(=O)N[C@H](C(=O)OC(C)(C)C)c1ccc(Br)cc1`, the caspase activation is -0.98%. Turning to `CCOC(=O)CSc1ccccn1`, the caspase activation was -0.651%. As for `COc1ccc(Nc2ccc([N+](=O)[O-])cn2)cn1`, the caspase activation is -0.342%.

For the molecule `CCc1ccc(OCC2c3cc(OC)c(OC)cc3CCN2C(C)=O)cc1` (centres undefined), the caspase activation was 0.768%. Take `CCC1=NN(C(=O)Cc2ccc([N+](=O)[O-])cc2)C(O)(c2ccc(Br)cc2)C1` (centres undefined): the caspase activation is 1.08%. Next, `CC1CCc2[nH]c3ccc(C(=O)N(C)CC(=O)Nc4cccc(F)c4)cc3c2C1` (centres undefined): 0.268%; `Cc1ccc(C(C[N+](=O)[O-])c2c(C)cc3ccccn23)cc1` (centres undefined): 1.62%. Next, `CNc1[nH]ncc1[N+](=O)[O-]`: -0.643%; `O=[N+]([O-])C(=c1ccc2c(c1)N1C3=C(CCCC3)CC3CCCCC31N=2)[N+](=O)[O-]` (centres undefined): 6.39% (active). Regarding `COc1ccc(C2C(C#N)=C(N)Oc3cc(N)ccc32)cc1OC` (centres undefined), the caspase activation was 0.292%. Next, `COc1ccc(-c2n[nH]c3c2CN(C(=O)c2ccc(F)cc2)CC3)cc1`: 1.44%; `CC(C)N(C(=O)CN1CCN(S(=O)(=O)c2ccc(Br)s2)CC1)C(C)C`: 1.33%. Turning to `Cc1ccc(S(=O)(=O)c2c[nH]c3ccc(C)cc3c2=O)cc1`, the caspase activation is -2.55%. Take `COC(=O)c1ccc(/C=C/c2c(-c3ccc(OC)cc3)sc3ccccc23)cc1`: the caspase activation was 0.0613%.

As for `COCCn1c(N)c(NCc2ccccc2)c(=O)[nH]c1=O`, the caspase activation is -0.132%. With `Cc1ccc(NC(=O)/C(=C/c2ccc([N+](=O)[O-])cc2)NC(=O)c2ccccc2)cc1`, the caspase activation is -0.427%. As for `O=C(NNC(=O)c1cccc(S(=O)(=O)Nc2ccc(Cl)cc2)c1)c1ccc(=O)[nH]c1`, the caspase activation was -1.36%. On to `COc1ccc(N2CCN(C(=O)CCSCc3ccccc3F)CC2)cc1`, for which the caspase activation was -0.325%. For `COc1ccc(OCC(=O)NN2Cc3ccccc3C2=N)cc1`, the caspase activation was 1.26%. On to `CCC(C)N(C(=O)COC(=O)C1C(C(=O)OC)=C(C)NC(C)=C1C(=O)OC)C1CCS(=O)(=O)C1` (centres undefined), for which the caspase activation is -0.124%. For `COC(=O)Nc1ncc(CN2CCCCC2)s1`, the caspase activation was 0.0297%. For the molecule `Cc1ccc(-n2ncc3c2CC(C)(C)CC3NC(=O)Cc2c(C)noc2C)cc1` (centres undefined), the caspase activation was 1.06%.

In the case of `O=C(NCCN1CCN(C(=O)c2cccc([N+](=O)[O-])c2)CC1)C(=O)NCc1ccc(Cl)cc1`, the caspase activation was -0.117%.

On to `Cc1ccc(NCc2n[nH]c(=S)n2-c2ccccc2)cc1Cl`, for which the caspase activation is -0.072%. In the case of `O=C(NCCc1ccco1)C(=O)NCCC1CCCCN1S(=O)(=O)c1ccccc1` (centres undefined), the caspase activation is 0.605%. Next, `Cc1cccc(NS(=O)(=O)c2ccc(C)c(C(=O)NCC(c3ccccc3)N(C)C)c2)c1` (centres undefined): 1.2%; `CC1CCCN(C(C(=O)Nc2ccc(C(C)C)cc2)c2ccc3c(c2)OCO3)C1` (centres undefined): -0.471%. For the molecule `O=C(CCc1n[nH]c(=O)[nH]c1=O)N/N=C/c1ccc(Br)o1`, the caspase activation is -0.493%. In the case of `CCCCC(O)(CCCC)C(=O)NN(C(=O)CCl)c1ccccc1`, the caspase activation is 0.273%. As for `CC(=O)N(CN1C(=O)C2C3C=CC(C3)C2C1=O)c1cccc(Cl)c1` (centres undefined), the caspase activation is 0.192%. On to `O=c1c2ccccc2ccc2ccc(P(=O)(O)O)cc12`, for which the caspase activation was 0.843%. For `Cc1ccc(C(=O)Nc2nnc(C3=COCCO3)o2)cc1C`, the caspase activation is 44.6% (active).

Consider `Cc1c(Cl)cccc1NC(=O)CSc1ccc(-c2cccnc2)nn1`, for which the caspase activation was 0.424%. As for `C=CCOc1c(CNn2cn[nH]c2=S)cccc1OC`, the caspase activation is 0.398%. `CCOC(=O)c1c(C)n(C)c2ccc(OC)c(NS(=O)(=O)CC)c12`: the caspase activation is -0.135%. Next, `COc1ccc(NC(=O)/C(Cl)=C(/Cl)S(=O)Cc2ccc(C)cc2)cn1` (centres undefined): 7.8% (active); `CCOc1ccccc1-n1c(SCC(=O)NCc2ccco2)nnc1-c1ccncc1`: -0.681%.

`CSc1cc(C)[nH]c(=O)n1`: the caspase activation was -0.248%.

As to `CSc1ccc(/C=C2\NC(=O)NC2=O)cc1`, the caspase activation is -0.861%. Next, `O=C(O)c1cccnc1Sc1ncnc2sc3c(c12)CCC3`: -0.234%; `COc1cc2c(cc1NC(=O)CN1CCN(S(=O)(=O)c3ccc(F)cc3)CC1)oc1ccccc12`: -0.105%. In the case of `Cc1cc(C)nc(NNC2=CC(=O)CC(C)(C)C2)n1`, the caspase activation is -0.196%. On to `O=C1CCCc2nn(-c3ccccc3)nc21`, for which the caspase activation is -0.0976%. In the case of `CCOCCn1[nH]c2ccccc2c1=O`, the caspase activation is -0.169%. `O=C(C1CCCO1)N1CCN(C(=S)NC2CC2)CC1` (centres undefined): the caspase activation was -0.789%.

With `COc1ccc(CNC(=O)c2cc(C(=O)C3CC3)c[nH]2)cc1`, the caspase activation was -0.0151%. As to `CC[C@H]1CN2CCc3cc(OC)c(OC)cc3[C@@H]2C[C@@H]1C[C@H]1NCCc2cc(OC)c(OC)cc21`, the caspase activation was 7.26% (active). For the molecule `Cc1ccc(-n2c(SCC(=O)Nc3ncc(Cl)cc3Cl)nc3ccccc32)cc1`, the caspase activation is 0.221%. In the case of `CCC1CCCCN1CCCNC(=O)c1cc2c(Cl)nc3ccccc3c2s1` (centres undefined), the caspase activation was -0.978%. As for `CCCCCn1c(=O)c(C(=O)OCC)c(Cl)c2ccccc21`, the caspase activation is 0.0442%. Turning to `O=C(NCc1ccccc1)C1=C[C@@H](C2CCCCC2)C[C@@H](OCc2ccc(CO)cc2)O1`, the caspase activation is 1.39%. `CC(=O)c1ccccc1NC(=O)C1CC(=O)N(c2ccc3c(c2)OCCO3)C1` (centres undefined): the caspase activation was 0.41%. As for `COc1ccc(-c2cnc(SCCNC(=O)c3ccc4c(c3)OCO4)[nH]2)cc1`, the caspase activation is 1.35%. Next, `CC(C)CC(=O)c1c[nH]c(C(=O)NCc2ccccc2)c1`: 6.29% (active); `Cc1cc(NC(=O)CN2C(=O)NC(C)(CCc3ccccc3)C2=O)no1` (centres undefined): -0.914%. For `O=C(O)c1ccn(COc2ccc(Br)cc2)n1`, the caspase activation was -1.22%. For the molecule `O=C(NC1CCCCC1)C1CCC(CNS(=O)(=O)c2ccccc2)CC1` (centres undefined), the caspase activation was 0.134%. As to `CCOC(=O)c1cnc(-n2nc(C)cc2C)nc1NNc1cc(C)nc(-c2ccccc2)n1`, the caspase activation is -0.244%. Next, `NC1=NC(=O)C(Cc2cccc(Cl)c2)S1` (centres undefined): -0.108%; `CSc1nnnn1-c1c(C)cc(C)cc1C`: -0.157%.

On to `CCC1C(=O)NCCN1C(=O)c1ccc2nc(Cc3ccc(OC)cc3)oc2c1` (centres undefined), for which the caspase activation is -0.419%. Next, `Cc1ccc2oc(C(=O)N3CCN(C)C[C@@H]3C(C)C)c(C)c2c1`: -0.346%; `CCOC(=O)C1=C(CN2CCc3ccccc32)NC(=O)NC1c1cc(C)ccc1C` (centres undefined): -0.324%. Take `FC(F)(F)c1ccnc(Oc2ccc(C3=NCCS3)cc2)c1`: the caspase activation was -5.34%. Next, `O=c1c(-c2ccccc2Cl)c[nH]n1-c1ccccc1`: -1.88%; `COC(=O)Cn1cc(/C=C/[N+](=O)[O-])c2ccccc21`: 1.03%; `O=C1CCC(C(=O)N2CCCCO2)CN1Cc1cccc(C(F)(F)F)c1` (centres undefined): 0.28%. For the molecule `O=C(NC(=S)Nc1ccc2oc(=O)ccc2c1)c1ccc(-c2cccc(Cl)c2Cl)o1`, the caspase activation is 0.568%. For the molecule `O=c1cc(CN2CCN(c3cccc(Cl)c3)CC2)c2cc3c(cc2o1)CCCC3`, the caspase activation was 0.443%. Consider `CN(C)c1ccc(Nc2c3c4c(cccc4n(C)c2=O)C(=O)c2ccccc2-3)cc1`, for which the caspase activation is -0.124%.

As for `Cc1ccc(-c2nnc(CN3CCN(C)CC3)o2)cc1`, the caspase activation is 0.0366%.

With `CN(C(=O)c1cccc(NC(=O)C2CCN(C(=O)OC(C)(C)C)CC2)c1)C1CCC1`, the caspase activation was 0.788%.

For `COc1cc2c(cc1NC(=O)COC(=O)/C=C/c1ccccc1)oc1ccccc12`, the caspase activation is 8.52% (active).

On to `CC(=O)Nc1ccc(C(=O)OCC(=O)Nc2ccc([N+](=O)[O-])cc2C(F)(F)F)cc1`, for which the caspase activation is 0.347%. As to `Cc1ccc(CC2C(=O)N(c3ccc(F)cc3)C(=O)C2C)cc1` (centres undefined), the caspase activation is 0.618%. For the molecule `CCOc1ccc(Br)cc1S(=O)(=O)Nc1ccc(S(=O)(=O)Nc2cc(C)on2)cc1`, the caspase activation was 1.21%. Turning to `N#CCOc1ccc(C2=NO[C@@H]3[C@@H]4C[C@@H]([C@H]5C(=O)N(c6ccc7c(c6)OCO7)C(=O)[C@@H]45)[C@H]23)cc1`, the caspase activation was 0.442%. Next, `COc1ccc(C(=O)NCc2ccc(Cl)cc2)cc1S(=O)(=O)N1CCCC1`: -0.377%; `COC(=O)CNC(=O)c1ccc2c(c1)S(=O)(=O)c1ccccc1C2=O`: -0.413%. Regarding `Cc1cc(OCCN2CCCC2)cc(C(C)C)c1`, the caspase activation was 0.0914%. For the molecule `Cc1cccc(OCCNC(=S)NC(=O)c2cccnc2)c1`, the caspase activation was 0.352%. In the case of `Cc1c2cn[nH]c(=O)c2c(C)n1Cc1ccc(F)cc1`, the caspase activation is -0.558%.

On to `CC(C)CNC(=S)NNC(=O)c1ccccc1OC(F)F`, for which the caspase activation was 1.35%. In the case of `CCOc1ccc(NC(=O)c2ccc(CSc3nnnn3C)cc2)cc1`, the caspase activation was -1.46%. As for `CCS(=O)(=O)c1cc([N+](=O)[O-])c(Sc2ccccc2N)s1`, the caspase activation is 1.52%. As to `COc1cccc(NC(=O)CN(C)C(=O)/C=C/c2cc(OC)ccc2OC)c1`, the caspase activation is -0.126%.

For the molecule `COc1ccc2c(c1)CCNC2Cc1ccc(OC)c(O)c1` (centres undefined), the caspase activation was 2.35%. Take `Cc1ccc(NC(=O)c2ccc(Oc3ncccn3)cc2)cc1`: the caspase activation was -1.4%.

For the molecule `Cc1ccc(S(=O)(=O)N2CCN(C(=O)CN3C(=O)NC(C)(c4ccc(Cl)cc4)C3=O)CC2)c(C)c1` (centres undefined), the caspase activation is -0.688%.

Take `CN(C)C(=O)Cn1c(=O)n(S(=O)(=O)c2ccccc2)c2ccccc21`: the caspase activation was -0.645%.

`CCOc1ccccc1NC(=O)NC1CCCCCCC1`: the caspase activation is -0.841%. With `O=C(Cn1ccc2cc(S(=O)(=O)N3CCCC3)ccc21)NCc1ccccc1`, the caspase activation is -0.143%. Consider `O=C(CSc1nc(Nc2ccccc2)nc(N2CCOCC2)n1)Nc1cc(Cl)ccc1O`, for which the caspase activation was 0.376%. Next, `Cc1[nH]n(-c2ccccc2)c(=O)c1CCOC(=O)c1ccc(C(F)(F)F)cc1`: 0.514%; `COc1ccc(S(=O)(=O)N(C)C[C@H]2Oc3ccc(NS(=O)(=O)c4cccs4)cc3CC(=O)N([C@H](C)CO)C[C@H]2C)cc1`: -0.719%. Turning to `CCCc1ccc(OCc2ccc(C(=O)N/N=C/c3cccc([N+](=O)[O-])c3)o2)c(OC)c1`, the caspase activation was 16.1% (active). Next, `O=C(c1ccc(F)cc1)c1c[nH]c(C(=O)NCc2cccnc2)c1`: 0.0496%; `Cc1c(C(=O)N2CCN(c3ccc(F)cc3)CC2)oc2c1C(=O)CCC2`: -0.061%.
